# Reference: PubChem BioAssay AID624413 (The Scripps Research Institute Molecular Screening Center, 2012)
# Among all 1,400 compounds or so, about 160 (11%) were called active. Only a sample is shown. Values without a mark were called inactive. No stated cut-off is given here; in the data, active means inhibition above about 15%; inactive means the rest.
# Assay: Jurkat T cell cytotoxicity, cytotoxicity control for T. brucei MetRS inhibitor project, luminescence, high throughput (AID 624413);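 further: 0% = vehicle and 100% = reference inhibitor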
# Conditions: Jurkat cells viability, ATP luminescence; at 8.3 µM; active compounds read high
row,Compound,inhibition
1,O=C(Cc1ccc(S(=O)(=O)N2CCOCC2)s1)Nc1ccc(Br)c(C(F)(F)F)c1,4.25%
2,c1ccc2cc3c(NCCN4CCOCC4)ccnc3cc2c1,22.4% (active)
3,O=C(Nc1cccc([N+](=O)[O-])c1)N1CCc2ccccc2C1,17% (active)
4,Cc1ccc(-c2cnc(C(O)c3cc(Cl)cc(Cl)c3)[nH]2)cc1 (stereo not drawn),4.06%
5,COc1ccc(OCC(O)CNC(=O)Nc2ccc(Cl)cc2)cc1 (stereo not drawn),-6%
6,Cc1cc(C)cc(NC(=O)N(C)Cc2ccccc2)c1,-0.98%
7,Oc1[nH]c2ccc(Br)cc2c1N=Nc1nn[nH]n1,-3.84%
8,CCCCCCCC[n+]1cccc(C(=O)N2c3c(nc(N)[nH]c3=O)NC(C)C2C)c1 (stereo not drawn),10%
9,COc1ccc(-c2[nH]ncc2/C=N/NC(=O)c2cc(Br)ccc2O)c(OC)c1,2%
10,COC(=O)/C(=C\Nc1ccccc1)NC(=O)c1ccc(Cl)cc1Cl,11.3%
11,COc1ccccc1-n1c(SCC(=O)Nc2ccc(Cl)cc2)nc(O)c(Cc2ccccc2)c1=O,-1.69%
12,O=C(OCc1nc2ccccc2[nH]1)C1CCCCC1,-2.05%
13,OCCNc1nc2ccccc2n1-c1ncnc2sc3c(c12)CCC3,9.96%
14,Cc1ccccc1OCC(=O)NNC(=O)c1ccc(-n2cncn2)c([N+](=O)[O-])c1,5.5%
15,O=C(CSCC(=O)Nc1cccc([N+](=O)[O-])c1)Nc1ccccc1,-0.93%
16,Clc1ccccc1SCc1nc2ccccc2[nH]1,7.62%
17,COc1ccc(NC(=O)C(NC(C)=O)C(=O)NCc2ccccc2Cl)cc1 (stereo not drawn),3.32%
18,Cc1ccc(NC(=O)C(C)c2cccc(C(=O)c3ccccc3)c2)cc1 (stereo not drawn),1.82%
19,CC(C)(C)c1ccc(/C=C2\SC(=O)N=C2N)cc1,7.36%
20,CSc1nsc(NC(=O)Nc2ccccc2)n1,10%
21,c1ccc2cc3[nH]c(CN4CCCCC4)nc3cc2c1,-5.35%
22,O=C(NCC(O)c1nc2ccccc2[nH]1)c1ccc(Br)cc1 (stereo not drawn),1.16%
23,O=S(=O)(c1ccc(Br)cc1)N1CCC(c2nc3ccccc3[nH]2)CC1,35.4% (active)

row,Compound,inhibition
1,CCCCCn1nnnc1-c1nc2cc3ccccc3cc2[nH]c1=O,55.2% (active)
2,O=C(CSc1nc2ccccc2[nH]1)N/N=C/C=C\c1ccccc1[N+](=O)[O-],0.15%
3,O=C(Nc1ccc(S(=O)(=O)Nc2ncccn2)cc1)c1cncc(Br)c1,-8.56%
4,Fc1ccc(NC(=S)N2CCc3[nH]c4ccccc4c3C2)cc1,-0.86%
5,O=C(CC(=O)Nc1ccc(Cl)c(Cl)c1)N/N=C/c1ccc(O)cc1,3.68%
6,CC(=O)c1ccc(NC(=O)c2ccc(-n3cncn3)c([N+](=O)[O-])c2)cc1,2.58%
7,O=C(Nc1ccccc1)Nc1nnc(COc2ccccc2F)s1,5.35%
8,O=C(NNC(=O)c1ccc(-n2cncn2)c([N+](=O)[O-])c1)c1ccccc1,5.48%
9,CC(=N\NC(=O)c1cc(Br)ccc1O)/C(=N/O)C(=O)Nc1ccccc1,9.24%
10,Cc1ccc(S(=O)(=O)c2c[nH]c3ccc(Cl)cc3c2=O)cc1,5.58%
11,O=C1CCCN1CCCNc1ncnc2c1[nH]c1ccccc12,-1.7%
12,Cc1ccc(S(=O)(=O)c2c[nH]c3ccc(C)cc3c2=O)cc1,4.57%
13,Cc1ccc(N2C(=O)CC(NCc3ccc4c(c3)OCO4)C2=O)cc1Cl (stereo not drawn),-6.39%
14,Cn1c(CCCOc2ccc(Cl)cc2Cl)n[nH]c1=S,1.8%
15,Clc1ccc(-c2cc(C3CCNCC3)[nH]n2)c(Cl)c1,-0.28%
16,CN(C(=O)CSc1nnc(-c2c[nH]c3ccccc23)o1)C1CCS(=O)(=O)C1 (stereo not drawn),-7.37%
17,O=C(NNc1cc(Cl)cc(Cl)c1)c1c(F)cccc1Cl,1.84%
18,O=S(=O)(NCc1ccc(Cl)cc1Cl)c1cccs1,-0.99%
19,c1ccc(CN=C2Nc3ccccc3CS2)nc1,0.23%
20,Cc1ccc(CNC(=O)CSc2nnc3c(n2)[nH]c2ccc(F)cc23)cc1,-1.93%
21,CC(C)OCCCNc1ncnc2c1[nH]c1ccc(F)cc12,47.3% (active)
22,O=[N+]([O-])c1ccc(N2CCN(c3ccc(O)cc3)CC2)c(Cl)c1,1.76%
23,NS(=O)(=O)c1ccc(CCNC(=O)Nc2ccc(Cl)cc2)cc1,3.2%

row,Compound,inhibition
1,CCO[C@@H]1OC(C(=O)NCc2nc3ccccc3[nH]2)=C[C@H](C2CCCCC2)[C@H]1CCCO,-0.5%
2,CCN(CC)C(=O)C(=O)c1cn(CC(=O)NCc2ccc3c(c2)OCO3)c2ccccc12,2.71%
3,Cc1ccc(S(=O)(=O)N(C)C)cc1NC(=O)c1ccc(-n2cncn2)c([N+](=O)[O-])c1,-2.08%
4,O=C(/C(=N\O)n1cncn1)c1ccc(Br)cc1Br,-3.9%
5,O=C(Nc1ccc(Cl)cc1)N1CCc2[nH]c3ccccc3c2C1,1.46%
6,CCCCN(C)Cc1c(C)[nH]c2ccc(Cl)cc2c1=O,-0.56%
7,O=C(NCc1cccc(CNC(=O)Nc2cccc(O)c2)c1)Nc1cccc(O)c1,13.5%
8,CN(C(=O)CSc1nnc(Nc2ccccc2)s1)C1CCS(=O)(=O)C1 (stereo not drawn),3.56%
9,O=C(Cn1c2[n+](c3ccc(C(F)(F)F)cc31)CCCCC2)Nc1c(F)cccc1F,7.63%
10,Cc1ccc(O)c(CNc2nc3ccccc3[nH]2)c1,24.5% (active)
11,Cc1c(CN2CCC(CO)(CCOc3ccccc3)CC2)[nH]c2ccc(Cl)cc12,13.6%
12,O=C(Cn1c(NCCO)nc2ccccc21)c1ccc(Cl)cc1Cl,4.95%
13,O=C(O)CCn1c(O)c(C=C2N=c3ccccc3=N2)sc1=S,0.39%
14,O=C(NCCN1CCOCC1)c1ccccc1N1C(=O)[C@@H]2Cc3c([nH]c4ccccc34)C(c3cccc(Cl)c3)N2C1=O (stereo partly drawn),-0.67%
15,S=c1[nH]nc(CSCc2ccc(Cl)cc2Cl)n1-c1ccccc1,7.09%
16,OC(c1cc(Cl)cc(Cl)c1)c1ncc(-c2ccccc2C(F)(F)F)[nH]1 (stereo not drawn),6.67%
17,NC1=NC(=O)S/C1=C\c1ccc(O)cc1,7%
18,COc1ccc(CCn2ccc(O)c(Cc3ccc(Cl)cc3Cl)c2=O)cc1OC,9.61%
19,CCN1CCCC1CNc1ncnc2c1[nH]c1ccc(F)cc12 (stereo not drawn),-1.19%
20,CCCCN1C[C@H](c2ccc(Br)cc2)[C@@H](CC(=O)Nc2ccc(Br)cc2)C1=O,7.69%
21,COC(=O)CN1C(=S)N(c2ccccc2)C(=O)C1CC(=O)Nc1ccc(Cl)cc1 (stereo not drawn),-3.1%
22,O=C(O)c1ccc(NS(=O)(=O)c2ccc3c(c2)C(=O)c2cc(S(=O)(=O)Nc4ccc(C(=O)O)cc4)ccc2-3)cc1,-0.7%
